Laboratory results as given in article PMC4336329 (PLoS ONE, 2015).
Hit rate of the full screen: of about 310,000 compounds, about 14,000 (4.5%) showed an effect of 50% or more. Effects have a minus sign here. Only a selection was taken, and strong results are over-represented in it overall.

target: human ether-à-go-go-related gene (hERG) potassium channel (human, UniProt Q12809); test: primary screen, population patch clamp on CHO cells stably expressing hERG; higher = less effect of the substance
Sequence (Q12809 whole entry, looked up): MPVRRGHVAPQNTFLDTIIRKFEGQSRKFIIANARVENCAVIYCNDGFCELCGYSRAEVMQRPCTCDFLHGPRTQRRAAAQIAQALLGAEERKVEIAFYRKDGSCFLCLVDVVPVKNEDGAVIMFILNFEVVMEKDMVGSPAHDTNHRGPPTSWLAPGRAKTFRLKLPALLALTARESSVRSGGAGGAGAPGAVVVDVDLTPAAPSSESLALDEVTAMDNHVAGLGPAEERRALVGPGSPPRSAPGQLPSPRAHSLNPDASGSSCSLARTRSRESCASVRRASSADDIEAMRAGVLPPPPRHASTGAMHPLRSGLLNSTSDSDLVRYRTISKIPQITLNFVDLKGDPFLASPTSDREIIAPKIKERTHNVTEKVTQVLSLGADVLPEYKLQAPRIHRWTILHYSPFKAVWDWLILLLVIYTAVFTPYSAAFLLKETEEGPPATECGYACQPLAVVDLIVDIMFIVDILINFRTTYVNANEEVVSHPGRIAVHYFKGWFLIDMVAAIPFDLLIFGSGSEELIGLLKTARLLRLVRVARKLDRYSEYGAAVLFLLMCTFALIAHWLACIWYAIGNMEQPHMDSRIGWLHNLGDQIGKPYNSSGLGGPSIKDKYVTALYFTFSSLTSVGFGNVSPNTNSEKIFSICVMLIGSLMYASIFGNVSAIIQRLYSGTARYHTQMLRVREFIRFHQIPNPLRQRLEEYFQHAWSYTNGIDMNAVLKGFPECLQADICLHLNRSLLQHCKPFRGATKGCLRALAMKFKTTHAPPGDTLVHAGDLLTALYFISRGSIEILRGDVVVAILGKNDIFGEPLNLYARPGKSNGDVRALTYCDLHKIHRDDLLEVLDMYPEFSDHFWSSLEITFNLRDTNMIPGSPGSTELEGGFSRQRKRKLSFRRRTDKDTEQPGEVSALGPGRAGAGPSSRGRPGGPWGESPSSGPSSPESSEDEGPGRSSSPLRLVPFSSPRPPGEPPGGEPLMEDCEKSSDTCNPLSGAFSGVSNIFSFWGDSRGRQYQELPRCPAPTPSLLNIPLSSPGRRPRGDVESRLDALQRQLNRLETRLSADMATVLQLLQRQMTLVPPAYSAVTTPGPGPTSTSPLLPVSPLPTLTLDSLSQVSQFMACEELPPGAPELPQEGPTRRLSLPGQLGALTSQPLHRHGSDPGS
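Also: peak tail current of the secondary pulse compared with the same well before compound.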

Row | Compound | hERG current change (%, negative = inhibition) at 10uM [%]
1 | CCOC(=O)C1(Cc2ccc(Cl)cc2)CCN(C(=O)c2cc(C)nc(C)n2)CC1 | -38.1
2 | O=C(/C=C/c1cc(Br)ccc1F)Nc1cccnc1 | 14.6
3 | CCCCCn1c(CN2CCN(Cc3ccccc3)CC2)nc2c1c(=O)[nH]c(=O)n2C | -72.3
4 | O=C(C1COc2ccccc2O1)N1CCN(c2ccccc2F)CC1 (stereo not drawn) | 9.47
5 | Cc1ncoc1C(=O)N1CCCC(N2CCN(c3cccc(C(F)(F)F)c3)CC2)C1 (stereo not drawn) | -35.7
6 | Cc1ccc(OCC(=O)OC(C)CN2CCCCC2)cc1.Cl (stereo not drawn) | 12.2
7 | Brc1ccc(-c2c(-c3ccsc3)sc3ccccc23)cn1 | 14.1
8 | CN(C)CCCN(C(=O)c1ccc(S(=O)(=O)N2CCCC2)cc1)c1nc2ccc(Br)cc2s1.Cl | -47.9
9 | CC(=O)c1ccc(-n2c(C)c(C(C)=O)c3cc(O)ccc32)cc1 | 8.94
10 | CCCn1c(SCC(=O)Nc2c(C)cccc2CC)nnc1C(C)C | 3.71
11 | CCCCNC(=O)N1CCN(Cc2ccc(F)cc2)CC1 | -11.3
12 | O=C(NCCc1ccccc1)C1CCN(S(=O)(=O)c2cccnc2)CC1 | 12.9
13 | CCOC(=O)c1c(CN2CCOCC2)n(-c2ccccc2)c2cc(Br)c(OC)cc12 | 3.27
14 | CC(Sc1nc2ccccc2c(=O)n1CC1CCCO1)C(=O)N(C)Cc1ccccc1 (stereo not drawn) | -59.8
15 | CN(C)CC(O)CN(c1ccccc1)c1ccccc1 (stereo not drawn) | -54
16 | Cc1nn(C)c(C)c1/C=C(/C(=O)C(C)(C)C)n1cncn1 | 28.5
17 | Cn1c(-c2ccc(F)cc2)cnc1NCc1cc2c(cc1[N+](=O)[O-])OCO2.O=C(O)C(=O)O | -57.8
18 | CCC[N+]1(CC#CC(O)(c2ccccc2)C2CCCCC2)CCCCC1.[Br-] (stereo not drawn) | 12.1
19 | CCCNC(=O)C(Cc1ccc(C(F)(F)F)cc1)NC(=O)c1ccc2ccccc2n1 (stereo not drawn) | 14
20 | O=C(CCN1CCN(c2ccccn2)CC1)Nc1ccc(F)cc1 | -42.5
21 | COc1ccc(C2=Nc3ccc(C)cc3C(c3ccccc3)N2CC(=O)NN)cc1 (stereo not drawn) | -23.2

Row | Compound | hERG current change (%, negative = inhibition) at 10uM [%]
22 | N#Cc1nc(-c2ccc(F)cc2)oc1NCCCn1ccnc1 | -49.3
23 | O=S(=O)(Cc1cccc(C(F)(F)F)c1)c1ncn[nH]1 | 17.9
24 | CCOCCCNC(=S)N1CCCN(c2nc3cc(C)ccc3cc2C#N)CC1 | -30.9
25 | CCOC(=O)c1ccccc1NC(=O)COC(=O)C1CCCC1 | -2.49
26 | CSc1ccc(Cl)c(C(=O)Nc2ccc(N3CCOCC3)cc2)c1 | -1.67
27 | CCN1CCN(C(=O)CCc2nnc(CCCCc3ccccc3)o2)[C@@H](C)C1=O | 16.5
28 | COc1ccc(S(=O)(=O)N2CC(C)OC(C)C2)cc1C(=O)N1CCCCC1 (stereo not drawn) | 6.93
29 | CCc1ccccc1NC(=S)N(CCCN1CCOCC1)Cc1ccccn1 | -25.8
30 | CCc1cccc(C)c1NC(=O)CCOc1ccccc1 | 3.79
31 | O=c1ccc(-c2nc3ccccc3n2Cc2ccccc2Cl)c[nH]1 | -11.9
32 | O=C(c1ccco1)N1CCN(CC(O)Cn2c3ccccc3c3ccccc32)CC1 (stereo not drawn) | -41.9
33 | COc1ccc(NC(=O)CN(C)Cc2cccs2)cc1Cl | -15.7
34 | O=C(O)CCCC(=O)Nc1ccc(Cl)cc1 | 21.6
35 | CC(NCc1ccccc1)C1COc2ccccc2O1 (stereo not drawn) | 2.12
36 | Cc1c(CN2CCC(C(=O)Nc3ccc(Oc4ccccc4)nc3)CC2)cnn1C | -32.8
37 | Clc1ccccc1OCCCCN1CCNCC1.O=C(O)C(=O)O | 12.7
38 | Cc1cc(S(=O)(=O)N2CCCC(N(C)CCc3ccccn3)C2)c(C)cc1Cl (stereo not drawn) | -71.6
39 | CC(C)CN(C(=O)c1cccc(S(=O)(=O)N2CCCCC2)c1)C1CCS(=O)(=O)C1 (stereo not drawn) | 0.956
40 | O=C(Nc1ncc(Br)s1)C1CCCN1S(=O)(=O)c1cccc2cccnc12 (stereo not drawn) | -3.36
41 | N#Cc1c(N2CCN(C(=O)c3ccco3)CC2)nc(-c2ccccc2)c2c1CCCC2 | -5.84
42 | CCCCCC(=O)Nc1c2c(nc3ccccc13)CCC2 | -45.7

Row | Compound | hERG current change (%, negative = inhibition) at 10uM [%]
43 | COCCNC(=S)N1CCC(NC(=O)c2ccco2)CC1 | 15.7
44 | CC1CCN(C(=O)CSCC(=O)Nc2nc(-c3cccs3)cs2)CC1 | -20.6
45 | Cc1cc(N2CCOCC2)nc2ccc(NC(=S)NCc3ccc4c(c3)OCO4)cc12 | -68.5
46 | CN(C)c1ccc(CN(C(=O)c2cc3ccccc3oc2=O)C2CCS(=O)(=O)C2)cc1 (stereo not drawn) | -11.8
47 | CCOc1ccc(CCN2C(=O)c3ccc(C(=O)O)cc3C2=O)cc1OCC | -3.15
48 | Cn1nnnc1SCC(=O)N1c2ccccc2Sc2ccc(Cl)cc21 | -16.4
49 | COc1ccc(C(=O)Nc2cc(Cl)ccc2-n2cncn2)c(OC)c1OC | -14.4
50 | O=C(N/C(=C\c1ccccc1)C(=O)N1CCOCC1)c1ccco1 | 17.1
51 | CC(=O)Cn1c(N2CCC(Cc3ccccc3)CC2)nc2c1c(=O)[nH]c(=O)n2C | 10.3
52 | CCOc1ccc(NC(=O)CN(C)C(=O)c2ccc(NC3CC3)c([N+](=O)[O-])c2)cc1OCC | -59
53 | O=Cc1c(NCc2ccccc2F)c2ccccc2[nH]c1=O | 13.8
54 | c1ccc(-n2nnnc2Oc2ccc(-n3ccnc3)cc2)cc1 | -54
55 | CC1CN(c2ccc(C(F)(F)F)cc2[N+](=O)[O-])CCN1S(C)(=O)=O (stereo not drawn) | -56.9
56 | Cc1ccn2cc(CCNS(=O)(=O)c3ccc([N+](=O)[O-])cc3)nc2c1 | -69.7
57 | COC(=O)c1ccc(C(=O)N2CCCC(CNC(=O)c3ccc(F)cc3)C2)cc1 (stereo not drawn) | -5.82
58 | O=C(NCC1CCCO1)c1cc(-c2ccc(F)cc2)no1 (stereo not drawn) | 0.634
59 | O=C(CSc1nnc(-c2ccco2)n1-c1ccccc1)NCc1ccc2c(c1)OCO2 | -73.4
60 | CCN(CC)C(=O)C(=O)N/N=C/c1cccc(Br)c1 | -8.07
61 | c1csc(-c2nn3c(Cn4nnc5ccccc54)nnc3s2)c1 | 16.6
62 | COc1ccc(CN2CCN(S(=O)(=O)c3ccc(NC(C)=O)cc3)CC2)cc1.O=C(O)C(=O)O | -29.4
63 | COc1ccc(CNCCc2c[nH]c3ccccc23)c(OC)c1C.O=C(O)C(=O)O | -60.3

Row | Compound | hERG current change (%, negative = inhibition) at 10uM [%]
64 | COc1ccc(Cl)cc1NC(=O)C1(c2cccs2)CCOCC1 | -17.8
65 | CCc1ccc(NS(=O)(=O)c2ccc3oc(=O)ccc3c2)cc1 | -1.91
66 | C=CCn1c(SC(C)C#N)nc2sc(CC)cc2c1=O (stereo not drawn) | -41.2
67 | COc1ccc(CN(CC2CCCO2)C(=O)CN2C(=O)COc3ccccc32)cc1OC (stereo not drawn) | -15.8
68 | Clc1ccc(Cl)c(OCCCCNCc2ccccc2)c1.O=C(O)C(=O)O | -71.5
69 | COc1cc2c(cc1OC)C(c1cc3cc4c(cc3[nH]c1=O)OCO4)N(C(=O)C(C)C)CC2 (stereo not drawn) | -4.79
70 | Cc1nnc(NC(=O)C2=COCCO2)s1 | 7.13
71 | O=C(CN1CCN(C(=O)c2cncn2-c2ccccc2)CC1)Nc1ccccc1Cl | -77.3
72 | Cc1cccc(OCC(=O)N/N=C2/SCC(=O)N2Cc2ccco2)c1 | -25.4
73 | Cc1ccc(C2N(c3ccccc3)C(=S)N3CCCN23)cc1 (stereo not drawn) | 7
74 | CC(=O)c1ccc(OCC(=O)N(C2CCCCC2)C2CCS(=O)(=O)C2)cc1 (stereo not drawn) | -2.18
75 | Cc1ccc(C)c(N2CCN(C(=O)CCS(=O)(=O)c3ccc4c(c3)oc(=O)n4C)CC2)c1 | -48.6
76 | O=C(CCCN1C(=O)/C(=C/c2cccc(Br)c2)SC1=S)NCCCN1CCOCC1 | -18.1
77 | Cc1cccc(C(C)(C)C)c1OCCOCCN1CCCC1 | -20.6
78 | COCc1cc(CN2CCN(Cc3ccsc3)C(CCO)C2)ccc1OC (stereo not drawn) | -82.9
79 | O=C(C/C=N/OCc1ccc(Cl)cc1Cl)c1ccccc1 | -6.79
80 | O=C(NCCCN1CCOCC1)c1cc(-c2cccs2)on1 | -15.7
81 | CCN1CCCC1CN(Cc1cc2cc(OC)ccc2[nH]c1=O)C(=O)NCc1ccccc1 (stereo not drawn) | -46.4
